Structures are written as SMILES. About 8,500 (2.5%) of roughly 340,000 compounds were called active. The entries come from a sample that favours actives as a whole. Values without a mark were called inactive.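 The calls were made as follows: active = melting temperature shift of at least 10% of the positive control shift, at one fixed dose; inactive = the rest.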

In this test the test system is Glutamate receptor ionotropic, NMDA 3A (GRIN3A) ligand-binding domain. The test can be described thus: NR3A LBD thermal stabilization by compounds – biophysical, differential scanning fluorimetry, uHTS, primary screen (AID 1259313). To be noted: at 25 µM, hits give high values, 0% = protein alone, 100% = glycine-bound protein.
As to `O=C(NCCCn1ccnc1)c1cc(-c2ccccc2)on1`, the Tm shift relative to glycine control is 1.42%.

`CC(C)N1CCC(N2CCN(Cc3cccnc3)CC2CCO)CC1` (configuration not stated): the Tm shift relative to glycine control was -1.29%.

Consider `CN(c1ccccc1)S(=O)(=O)c1cc(C(=O)Nc2nc3ccccc3[nH]2)ccc1Cl`, for which the Tm shift relative to glycine control is -0.62%.

On to `O=C(Nc1cccnc1Cl)c1cc(-c2cccc(Cl)c2)on1`, for which the Tm shift relative to glycine control was -2.35%.

Turning to `O=C(Nc1ccc(Cl)cc1)N1CCc2[nH]c3ccccc3c2C1`, the Tm shift relative to glycine control is 250% (active).

Consider `Cc1nc(C)c(-c2nnc(-c3cccc(S(=O)(=O)N(C)C)c3)o2)cc1C(=O)NN`, for which the Tm shift relative to glycine control is 4.67%.

Regarding `CC1CCCC(NC(=O)CSc2nccn2C)C1C` (configuration not stated), the Tm shift relative to glycine control was 3.2%.

As for `Cc1cc2c(cc1C)[n+](C)cn2CC(O)COCC1CC=CCC1` (configuration not stated), the Tm shift relative to glycine control was 11.6% (active).

As for `Cn1c(=O)c2ccccc2n(CC(=O)Nc2ccc3c(c2)OCCO3)c1=O`, the Tm shift relative to glycine control is -1.03%.

As for `Cc1ccccc1Nc1scc(-c2ccc(Br)cc2)[n+]1-c1ccccc1C`, the Tm shift relative to glycine control is 0.51%.

Take `Cn1ccc(=NC=C(C#N)C#N)c2ccccc21`: the Tm shift relative to glycine control was -0.6%.

Consider `N#C/C(=C(/O)COC(=O)COc1ccc(Cl)cc1)c1nc2ccccc2[nH]1`, for which the Tm shift relative to glycine control was 7.42%.

Turning to `CCN1C(=O)C(=O)N(CC(=O)Nc2cc(C)ccc2C)C1=O`, the Tm shift relative to glycine control was 1.68%.

As to `COCC1CCN(C(=O)c2ccc3oc(Cc4ccccc4)nc3c2)C1` (configuration not stated), the Tm shift relative to glycine control is -2.47%.

Turning to `CSc1ccccc1NC(=O)CN(C)CC(=O)Nc1ccc(Cl)cc1[N+](=O)[O-]`, the Tm shift relative to glycine control is 2.47%.

For the molecule `O=C(NNC(=O)c1ccc2ccccc2c1)c1ccc(Cl)cc1`, the Tm shift relative to glycine control is -1.56%.

On to `CC1CN(C(=S)Nc2ccc(S(N)(=O)=O)cc2)CC(C)O1` (configuration not stated), for which the Tm shift relative to glycine control was -1.98%.

As for `COc1ccc(S(=O)(=O)N2CCCCCC2)cc1NC(=O)Cc1ccc(OC)c(OC)c1`, the Tm shift relative to glycine control is 0.44%.

As to `O=C(NCCOc1ccccc1F)Nc1ccc(Br)cc1`, the Tm shift relative to glycine control was 16.4% (active).

Take `CN(C)c1nc(=Nc2cccc(Cl)c2)ss1`: the Tm shift relative to glycine control is -11%.

Take `O=C(Cc1coc2ccc3ccccc3c12)NCc1cccs1`: the Tm shift relative to glycine control is -3.17%.

As to `C#CCOCCOCCOCCNc1nc(N2CCN(C(=O)[C@H](CCCCN)n3cc(CCC(=O)O)nn3)CC2)nc(N2CCN(C(=O)[C@H](CCCCN)n3cc(CC(C)O)nn3)CC2)n1` (some centres not stated), the Tm shift relative to glycine control is 1.78%.

As to `CN(CC(=O)Nc1ccccc1F)CC(=O)Nc1ccccc1Br`, the Tm shift relative to glycine control is -1.08%.

Consider `Cc1ccc(NC(=O)c2sc3nc(N)c(C#N)cc3c2N)cc1`, for which the Tm shift relative to glycine control is 10.3% (active).

As for `COc1cc(C2c3cc4c(cc3C(O)C3COC(=O)C23)OCO4)cc(OC)c1OC` (configuration not stated), the Tm shift relative to glycine control was 0.33%.

Regarding `CCOc1cc2[nH]c(=S)n(Cc3ccc(C(=O)NCCOC)cc3)c(=O)c2cc1OCC`, the Tm shift relative to glycine control is -2.12%.

With `Cc1nn(-c2ccccc2)c2c1C(c1ccc(F)cc1)C(C#N)=C(N)O2` (configuration not stated), the Tm shift relative to glycine control was -4.31%.

As to `CCCn1c(N)c(N(CCOC)C(=O)C2CCCC2)c(=O)[nH]c1=O`, the Tm shift relative to glycine control was 0.34%.

With `O=C(/C=C/c1cn(-c2ccccc2)nc1-c1ccc2c(c1)OCCO2)NCCCN1CCOCC1`, the Tm shift relative to glycine control was -0.74%.

For `O=C(COC(=O)c1c2c(nc3ccccc13)CCCC2)c1ccc(Br)s1`, the Tm shift relative to glycine control is -4.51%.

As for `COc1ccc(CCNC(=O)CCNS(=O)(=O)c2cc(Br)cnc2N)cc1OC`, the Tm shift relative to glycine control was 11% (active).

`NC(=O)c1ccc(NC(=O)COC(=O)c2c3c(nc4ccccc24)/C(=C\c2ccc4c(c2)OCO4)CCC3)cc1`: the Tm shift relative to glycine control is 31.8% (active).

Consider `COc1ccc(CSc2nnnn2-c2ccc(C(=O)O)cc2)cc1`, for which the Tm shift relative to glycine control was 3.65%.

Regarding `COc1ccc2nc(Nc3nc4ccc(NC(C)=O)cc4s3)sc2c1`, the Tm shift relative to glycine control was 25.2% (active).

In the case of `Cc1ccc(NS(=O)(=O)c2ccc(N/N=C/c3ccccc3OCC(=O)O)c([N+](=O)[O-])c2)c(C)c1`, the Tm shift relative to glycine control is 3.61%.

On to `O=c1c2ccccc2nc2n1C(CSCc1ccccc1)CS2` (configuration not stated), for which the Tm shift relative to glycine control was -1.4%.

`NS(=O)(=O)c1ccc(Nc2nc(-c3ccccc3)cs2)cc1`: the Tm shift relative to glycine control is 15.5% (active).

`CCSc1nsc(NC(=O)Nc2cccc(C(C)=O)c2)n1`: the Tm shift relative to glycine control is 0.77%.

On to `CCOC(=O)c1ccc(NC(=O)CNC(=O)c2ccco2)cc1`, for which the Tm shift relative to glycine control is -0.36%.

Consider `COc1ccc(NC(=O)c2ccccc2CC[N+](=O)[O-])cc1`, for which the Tm shift relative to glycine control was 1.34%.

Regarding `COc1ccc(-n2cnnc2SCC(=O)Nc2cccc([N+](=O)[O-])c2)cc1`, the Tm shift relative to glycine control is -0.86%.

Consider `CC(C)c1ccc(NC(=S)NNc2ccc(Cl)c(C(=O)O)c2)cc1`, for which the Tm shift relative to glycine control is -0.77%.

For `CC1CN(CC(=O)NC(C)c2ccccc2)CC(C)O1` (configuration not stated), the Tm shift relative to glycine control is -1.03%.

Take `Cc1cc(O)cc(O)c1C(=O)Cc1cnn(-c2ccccc2)c1`: the Tm shift relative to glycine control was 13.1% (active).

Turning to `CC(C)Oc1ccc(/C=C(\NC(=O)/C=C/c2ccco2)C(=O)NCCc2nc3ccccc3[nH]2)cc1`, the Tm shift relative to glycine control is -0.09%.

For `CCN(CC)CCNCc1ccc(OCc2ccc(Cl)nc2)c(OC)c1`, the Tm shift relative to glycine control was 8.95%.

With `COc1ccccc1N1CCN(/N=C/c2ccc(O)cc2O)CC1`, the Tm shift relative to glycine control was 1.98%.

On to `Cc1nc(SCC(=O)N2CCc3ccccc3C2)c2c(C)c(C)sc2n1`, for which the Tm shift relative to glycine control was -0.44%.

On to `COc1ccc(S(=O)(=O)N2CCCCC2)cc1NC(=O)c1cc([N+](=O)[O-])ccc1N1CCOCC1`, for which the Tm shift relative to glycine control was -1.87%.

Regarding `CN(C)S(=O)(=O)N1CCC(Oc2cccc(C(=O)NCCCC3CCCC3)c2)CC1`, the Tm shift relative to glycine control was 0.18%.

For `O=C(COc1ncnc2c(Cl)cc(Cl)cc12)N1CCN(S(=O)(=O)c2ccccc2)CC1`, the Tm shift relative to glycine control is -7.02%.

Take `N#CCC(=O)NC1CCC(CC2CCC(NC(=O)CC#N)CC2)CC1` (configuration not stated): the Tm shift relative to glycine control was 0.51%.

Take `C[C@H](O)[C@@H]1C(=O)N2CCc3ccc(N4CCOCC4)cc3[C@@H]2C[C@@H]1N(C)C(=O)C(C)(C)C`: the Tm shift relative to glycine control is -1.15%.

With `COc1ccc(Br)cc1CN(C)CC(=O)Nc1cc([N+](=O)[O-])ccc1OC`, the Tm shift relative to glycine control is -12.7%.

Take `C=CCc1cccc2cc(C(=O)NC3CCCC3)c(=O)oc12`: the Tm shift relative to glycine control is -0.75%.

For `C/C(Cc1ccccc1)=N\NC(=O)CNC(=O)c1cccc(Br)c1`, the Tm shift relative to glycine control was -3.32%.

As to `CC(NC(=O)C(=O)N/N=C/c1ccc(Cl)cc1)c1ccccc1` (configuration not stated), the Tm shift relative to glycine control was -8.19%.

With `COCCn1c(=NC(=O)c2ccccc2[N+](=O)[O-])sc2cc(S(C)(=O)=O)ccc21`, the Tm shift relative to glycine control was 3.81%.

With `CC1CCN(C(=O)COC(=O)CCC(=O)c2cccs2)CC1`, the Tm shift relative to glycine control was 0.85%.

`CC(Oc1cccc(NC(=O)c2cccs2)c1)C(=O)c1ccccc1` (configuration not stated): the Tm shift relative to glycine control was -12.8%.

For `O=C(CN1CCc2ccccc2C1)Nc1cccc(S(=O)(=O)N2CCOCC2)c1`, the Tm shift relative to glycine control is 0.42%.

For `O=C(CN1CCN(S(=O)(=O)c2ccc(Cl)s2)CC1)NCc1ccc(Cl)cc1`, the Tm shift relative to glycine control was -1.27%.

On to `Nc1nonc1-n1nnc(C(=O)N/N=C/c2c[nH]c3ccccc23)c1-c1ccccc1`, for which the Tm shift relative to glycine control was 31.6% (active).

As for `O=C(Nc1ccc(C(=O)N2CCOCC2)cc1)Nc1cccc(C(F)(F)F)c1`, the Tm shift relative to glycine control was -5.51%.

With `COc1ccc(N(CC(=O)NC2CCCCCCC2)S(=O)(=O)c2c(C)nn(C)c2C)cc1`, the Tm shift relative to glycine control was -1.2%.

For `COc1ccc(Cl)cc1NC(=O)COc1ccc2c(c1)OCO2`, the Tm shift relative to glycine control is -1.71%.

Regarding `Cc1ccc(-c2cn(S(=O)(=O)c3cccc([N+](=O)[O-])c3)nc2N)cc1`, the Tm shift relative to glycine control is 23.9% (active).

For the molecule `O=C(CNCCO)NC12CC3CC(CC(C3)C1)C2`, the Tm shift relative to glycine control is -0.61%.

On to `Cn1nnnc1SCC(=O)N1CCN(C(c2ccccc2)c2ccccc2)CC1`, for which the Tm shift relative to glycine control was 11% (active).

`Cc1noc(C)c1S(=O)(=O)N(C)Cc1ccccc1`: the Tm shift relative to glycine control was -2.24%.

With `O=C(NCc1cccs1)c1ccc2c(c1)ncn2C1CCCC1`, the Tm shift relative to glycine control was -0.09%.

With `CC(Sc1sc(=S)sc1SC(C)C(=O)O)C(=O)O` (configuration not stated), the Tm shift relative to glycine control was 3.28%.

In the case of `O=C(Nc1ccccc1)Nc1nnc(COc2ccccc2F)s1`, the Tm shift relative to glycine control is 38.9% (active).

`Nc1nonc1-n1nnc(C(=O)N/N=C/C2CCCCC2)c1-c1ccccc1`: the Tm shift relative to glycine control was 0.68%.

In the case of `CC(C)=CCc1c(O)c(CC=C(C)C)c2occ(-c3ccc(O)cc3)c(=O)c2c1O`, the Tm shift relative to glycine control was 31.4% (active).

In the case of `COc1cc(NC(=O)c2ccc3c(c2)OCO3)ccc1NC(=O)c1cccs1`, the Tm shift relative to glycine control was 26.8% (active).

Consider `CSc1ncccc1C(=O)Nc1nc2ccc(F)cc2s1`, for which the Tm shift relative to glycine control was 11.6% (active).

Turning to `CC(C)(C)c1ccc(/C=C2\SC(=O)N=C2N)cc1`, the Tm shift relative to glycine control is -1.96%.

On to `CC(C)(C)NC(=O)c1cc(NC(=O)c2ccco2)cc(NC(=O)c2ccco2)c1`, for which the Tm shift relative to glycine control was 1.37%.

On to `CCc1nonc1NC(=O)c1oc2ccc(Cl)cc2c1C`, for which the Tm shift relative to glycine control was -0.44%.

With `COc1ccc(/C=C/C(=O)c2ccc(NS(=O)(=O)c3ccc(C)cc3)cc2)cc1O`, the Tm shift relative to glycine control is 24.6% (active).

In the case of `Oc1ccc(/C=N/Nc2ccc(C(F)(F)F)cn2)cc1O`, the Tm shift relative to glycine control was 21.1% (active).

Consider `COc1ccc(CN2CN(C(C)C)CSC2=S)cc1`, for which the Tm shift relative to glycine control is 1.51%.

On to `Cc1cc(C(=O)NNC(=S)NC(C)c2ccccc2)cs1` (configuration not stated), for which the Tm shift relative to glycine control was -0.62%.

For `CCCc1cc(C(=O)Nc2ccc(C(=O)OC)cc2)cs1`, the Tm shift relative to glycine control is -10.4%.

`COc1ccc(CCNC(=O)CSc2nnc3ccc(-c4ccncc4)nn23)cc1`: the Tm shift relative to glycine control is -0.92%.

As for `COc1cccc(CC2(CO)CCCN(Cc3nc(-c4cccs4)oc3C)C2)c1` (configuration not stated), the Tm shift relative to glycine control was -1.72%.

The values are drawn from PubChem BioAssay AID1259313 (Sanford-Burnham Center for Chemical Genomics, 2017).
